In PubChem BioAssay (NCATS):
Results filed as inconclusive are left out. Active and inactive are the calls of the source. Calls follow the shape of the dose curve; as a rule, active = well fitted inhibition curve with a large enough effect; inconclusive = small, poorly fitted or top-dose-only effect; inactive = no such curve, though single readings can be large or run the other way.

Experiment: Primary qHTS for small molecule stabilizers of the endoplasmic reticulum resident proteome: Secreted ER Calcium Modulated Protein (SERCaMP) assay (AID 1508630)
Details: SH-SY5Y GLuc-SERCaMP (Gaussia luciferase released on ER calcium loss) secretion, thapsigargin, luminescence; series mostly up to 38.4 µM
Outline: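 GLuc-SERCaMP-expressing SH-SY5Y cells, pretreated 16 h with compound, are challenged with thapsigargin to empty ER calcium stores; after 4 h, coelenterazine is added directly to the medium and luminescence is imaged.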

Potency, inactive:
CC1CCC(C(C)[C@H]2CCC3C4CC(=O)C5C[C@@H](O)CC[C@]5(C)C4CC[C@@]32C)=NC1 (some centres undefined)
CC(=O)OC[C@@]12C(=O)[C@@H](O)[C@@H](C)[C@]3(C[C@@H](c4ccoc4)O[C@@H]3OC(C)=O)[C@H]1CCC[C@]21CO1
CCCCCCCCCCCCCCCC(=O)C1=C(O)C(CO)OC1=O (centres undefined)
O=c1ccc2ccc(O[C@@H]3O[C@H](CO)[C@@H](O)[C@H](O)[C@H]3O)c(O)c2o1
CN[C@H]1CCc2cc(OC)c(OC)c(OC)c2-c2ccc(N[C@@H]3CCCCNC3=O)c(=O)cc21
CC(=O)OC[C@@]1(O)C[C@@]23CC[C@@H]4c5ccoc5CC[C@@]4(C)[C@@H]2CCC1C3
COc1ccc(/C(=C\C(=O)O)c2nccc3cc(OC)c(OC)cc23)cc1OC
COc1ccc(C2c3cc(OC)c(OC)cc3Cc3c4cc(OC)c(OC)cc4cc[n+]32)cc1OC (centres undefined)
Cn1c(=O)c(-c2ccccc2)c(O)c2ccccc21
C=C[C@@H](C1=CC(=O)C(OC)=C(OC)C1=O)c1ccccc1
COc1c(O)cc2c(=O)oc3c(OC)c(O)cc4c(=O)oc1c2c34
COc1ccc2c(c1)OC[C@H]1c3cc4c(cc3O[C@@H]21)OCO4
C/C=C(\C)C(=O)O[C@H]1C[C@@]2(C)CCC(C(C)C)C2(O)CC[C@@]1(C)O (some centres undefined)
C=C1CCC2[C@](C)(CO)[C@H](O)CC[C@@]2(C)[C@@H]1C/C=C1/C(=O)OC[C@H]1O (some centres undefined)
